# Rows were chosen to be rich in hits. Some 3.5% of all compounds tested hit in one or more screens of this group.
# FBW7 activator: human FBW7 E3 ligase activation, primary screen; normalized activity (activation), % at 26.1 µM; actives 0.13% (n = 650,000); AID 1259310; Q969H0; AlphaScreen FBW7–phospho-cyclin E peptide binding, activator screen; in the data active = normalized activity above about 1.9%;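 note: purified mutant Fbw7 with reduced substrate affinity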
# TEAD-YAP block: TEAD-YAP interaction inhibition | HEK-TIYL cells, TEAD-Gal4/YAP UAS-luciferase luminescence | inhibition, % at 9.12 µM | actives 1.4% (n = 640,000); in the data active = inhibition above about 32%;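 note: 0% = median of test compound wells and 100% = reference inhibitor wells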
# MITF inh: blocks human microphthalmia-associated transcription factor | O75030 | AlphaScreen MITF homodimerization, bead proximity signal | inhibition, % at 2.6 µM | actives 0.91% (n = 650,000); in the data active = inhibition above about 50%;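 note: 0% = vehicle wells with protein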
# GPR151 ag: human GPR151 activation; activation, % at 11.2 µM; actives 1% (n = 650,000); PathHunter beta-arrestin GPR151 cells, luminescence; Q8TDV0; in the data active = activation above about 4.9%;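 note: 0% = median of compound wells and 100% = cells with positive control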
# Target sequence (Q8TDV0 whole entry, looked up): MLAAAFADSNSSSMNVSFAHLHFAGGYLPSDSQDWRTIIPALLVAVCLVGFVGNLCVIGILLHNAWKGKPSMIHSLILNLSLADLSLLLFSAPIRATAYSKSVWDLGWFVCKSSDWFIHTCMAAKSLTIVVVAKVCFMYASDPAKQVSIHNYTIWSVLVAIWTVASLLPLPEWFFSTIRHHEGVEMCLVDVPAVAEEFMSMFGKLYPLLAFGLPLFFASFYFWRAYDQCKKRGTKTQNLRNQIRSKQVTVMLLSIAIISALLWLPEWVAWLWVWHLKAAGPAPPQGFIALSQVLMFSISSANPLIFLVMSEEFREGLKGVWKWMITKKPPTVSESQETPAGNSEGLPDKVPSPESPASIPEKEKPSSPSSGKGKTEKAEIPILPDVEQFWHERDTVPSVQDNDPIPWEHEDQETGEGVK
# GPR151 conf act: confirmation of human GPR151 activators. 6,700 tested, under 10 active. activation, % at 11.2 µM. shares compounds with GPR151 ag. GPR151 PathHunter beta-arrestin cells, luminescence, 90 min; % of EA-reagent control over plate median;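 active = mean percent activation across replicates above the confirmation screen cutoff of 4.91%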
# GPR119 counter: GPR119 activation, counter-screen for GPR151 activators. activation, % at 11.2 µM. GPR119 PathHunter beta-arrestin cells, luminescence, 90 min; 0 = compound-well median, 100 = enzyme-acceptor control. shares compounds with GPR151 ag. actives 0.3% (n = 6,700);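 active = mean percent activation in the counterscreen above 29.09%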;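 note: counterscreen on off-target GPR119 to flag nonselective hits from the GPR151 activator screen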
# * = called active by the depositor; . = not tested or not shown.
SMILES,FBW7 activator,TEAD-YAP block,MITF inh,GPR151 ag,GPR151 conf act,GPR119 counter
CC(=O)Nc1ccc(C(=O)N2CCN(c3cccc(C)c3C)CC2)cc1,0,-11,-5,1,.,.
Cc1cc(OCC(=O)NCc2cccnc2)ccc1[N+](=O)[O-],0,-7,2,5.2*,-1,2
Nc1nnc(COc2ccccc2Cl)s1,0,-6,8,1,.,.
CCOc1cc(C2C3=C(CCCC3=O)Nc3nc(-c4cccs4)nn32)ccc1O (stereo not drawn),0,1,5,-1,.,.
CSc1nc(C)c(C)c(C)c1C#N,0,2,8,0,.,.
CCOC(=O)c1sc(NC(=O)CSc2ncnc3sc(C)c(C)c23)c(C(=O)OCC)c1C,0,9,10,6.4*,1,8
CC(=O)NS(=O)(=O)c1ccc(NC(=O)COc2ccc(C)cc2)cc1,0,0,-12,1,.,.
C=CCNCCC1CCC(=O)N1Cc1ccc(C)c(F)c1 (stereo not drawn),0,5,12,1,.,.
Cc1cnc(N2CCC(N3CCOCC3)CC2)nc1NCCN(C(C)C)C(C)C,0,1,-9,6.7*,-1,6
CCCN1C(=O)C[n+]2ccccc2C1C(=O)Nc1ccccc1C (stereo not drawn),1,2,2,12*,1,2
COc1ccc(C(=O)N2CCCCCC2)cc1OC1CCN(C(C)=O)CC1,0,1,-8,0,.,.
CCOc1ccc(C(=O)N(C)C2CCS(=O)(=O)C2)cc1 (stereo not drawn),0,5,-3,-1,.,.
O=C(Nc1cccc2ccccc12)C1CC(=O)N(c2cccc(Cl)c2)C1 (stereo not drawn),0,-1,7,6.9*,0,6
CC(=O)NCC1CCCN(c2nc3nonc3nc2N2CCSCC2)C1 (stereo not drawn),0,-5,0,5.5*,1,4
COc1ccc(CN2CCN(Cc3ccccc3Br)CC2)cc1OC,0,-1,49,0,.,.
C=CCOC(=O)C1C(c2ccccc2)c2c([nH][nH]c2=O)CC1(C)O (stereo not drawn),0,-6,-6,0,.,.
NC(=O)[C@@H]1CCCN1C(=O)CC1(c2cccc(F)c2)CC(=O)N(C2CCCC2)C1=O (stereo partly drawn),0,8,7,-1,.,.
CCOc1ccccc1CNCCNC(=O)c1nonc1N,0,7,7,6.3*,0,-6
O=C(c1nc2ccccc2s1)C1CCN(C(=O)Cn2cnc3ccccc3c2=O)CC1,0,-2,5,0,.,.
CCN(CC)c1nc(Nc2ccccc2)nc(Nc2cc(OC)c(OC)c(OC)c2)n1,0,-1,9,0,.,.
CCOc1cccc(C2NC(C)(C(=O)O)C3C(=O)N(c4ccccc4OC)C(=O)C23)c1O (stereo not drawn),0,-7,-7,1,.,.
CCOC(=O)c1ccccc1NC(=O)CN(c1ccc(F)c(Cl)c1)S(C)(=O)=O,0,-15,0,5.2*,0,10
O=C(NCCCc1ccncc1)C1CC12CCN(C(=O)c1cc(-c3ccccc3)no1)CC2 (stereo not drawn),1,6,17,6.1*,1,5
CCCCOC(=O)C1=C(C)NC2=C(C(=O)CCC2)C1c1ccc(CC)cc1 (stereo not drawn),0,-4,-10,0,.,.
O=[N+]([O-])c1ccccc1CN1CCC(N2CCN(c3ccccc3F)CC2)CC1,0,5,47,-1,.,.
SMILES,FBW7 activator,TEAD-YAP block,MITF inh,GPR151 ag,GPR151 conf act,GPR119 counter
CCOC(=O)C1CCCN(S(=O)(=O)c2cccc3nsnc23)C1 (stereo not drawn),0,6,13,-1,.,.
CCS(=O)(=O)NCCc1cc2ccc(C)c(C)c2[nH]c1=O,1,-35,11,0,.,.
Cc1c(C(=O)OC(C)C)sc(NC(=O)c2cc(Cl)ccc2Cl)c1C#N,0,4,-1,1,.,.
CCn1c(C)cc(C=C2C(=O)c3ccccc3C2=O)c1C,0,66*,-4,8.2*,0,-26
Cc1c(C(=O)OC(C)C)sc(NC(=O)c2ccccc2F)c1C#N,0,-3,-1,5.8*,0,0
Cc1ccc(-c2nnc(SCC(=O)Nc3ccccc3N3CCOCC3)o2)cc1,0,-6,12,5.1*,0,2
COc1ccc(-n2nc3c(c2NC(=O)CCC2CCCC2)CS(=O)(=O)C3)cc1,0,-5,-3,17*,1,9
COc1ccccc1NC(=O)CSc1nnc(COc2ccc(C)cc2)n1C,0,5,9,5.3*,-1,-6
O=C(Nc1ccccc1)c1ccc(Cl)c(S(=O)(=O)NCc2ccccc2)c1,0,13,-2,8.2*,-1,-13
COc1ccc(NC(=O)CSc2nc3ccccc3o2)cc1,1,-55,-3,3,.,.
O=C(CN(c1ccc(Cl)c(C(F)(F)F)c1)S(=O)(=O)c1ccccc1)NCc1ccccn1,0,-4,7,0,.,.
Cc1ccc(/C(O)=C2/C(=O)C(=O)N(CCN(C)C)C2c2ccco2)cc1 (stereo not drawn),0,8,-1,2,.,.
CC(C)c1nc(CNCc2c(C(=O)N3CCCN(C)CC3)nc3sccn23)cs1,0,-1,10,6.9*,0,1
Cc1c(NC(=O)c2ccc(OCc3c(F)cccc3Cl)cc2)c(=O)n(-c2ccccc2)n1C,0,5,4,8.3*,2,-2
COc1cc(NC(=O)CS(=O)(=O)c2ccc(C)cc2)cc(OC)c1OC,0,2,13,6.0*,0,-9
Cc1ccc(-n2ncc3c(=O)n(CC(=O)Nc4cccc5ccccc45)cnc32)cc1C,0,5,-7,6.7*,0,11
CCCCCCN(CCCCCC)C(=O)c1cccc(NC(=O)c2ccc(Br)cc2)c1,0,-9,12,0,.,.
Cc1ccc(C(=O)NNC2=NCCC2)cc1,0,-6,-1,5.6*,0,6
CCCN(CCC)S(=O)(=O)c1ccc(C(=O)N2CCC(=O)c3ccccc32)cc1,1,8,14,0,.,.
COc1cccc(C(=O)Nc2cc(=O)n(C)c(=O)n2C)c1,1,13,8,10*,0,-8
CCC(=O)NC1=C(Nc2ccc(N)cc2)C(=O)c2ccccc2C1=O,0,-48,10,-2,.,.
CCC(Sc1c[nH]c2ccccc12)C(=O)O (stereo not drawn),0,-5,-2,5.5*,0,0
COc1ccc(-c2c[n+](CC(=O)OC3CC(C)CCC3C(C)C)c3n2CCCCC3)cc1 (stereo not drawn),0,86*,18,5.3*,1,-1
CC(C)n1c(=O)c2oc3ccccc3c2n(CC(=O)NCc2ccccc2)c1=O,0,1,15,-1,.,.
